According to PubChem BioAssay (NCATS):
Values joined by “and” are separate entries in the source; they are usually repeats but may differ in a detail not shown here. Identical values can stand only once. Results filed as inconclusive are left out. Active and inactive are the calls of the source. Unless noted, calls come from the whole dose curve; as a rule, active = well fitted curve in the direction sought with a large enough effect; inconclusive = small, poorly fitted or top-dose-only effect, or another doubt; inactive = no such curve, though single readings can be large; an effect the other way counts as inactive or inconclusive.

How the values were obtained:
[1] = molecular target: Estrogen receptor (Homo sapiens) (UniProt P03372); experiment: qHTS assay for small molecule antagonists of estrogen receptor alpha signaling (AID 588513; active = well fitted curve in the direction sought with a large enough effect in the signal ratio, with a control signal flat, not every such curve was filed as active; the % refers to the signal ratio; note: % is set by controls: 0 for no effect and ±100 for the full control effect)
Estrogen receptor (Homo sapiens), sequence (P03372 whole entry, looked up): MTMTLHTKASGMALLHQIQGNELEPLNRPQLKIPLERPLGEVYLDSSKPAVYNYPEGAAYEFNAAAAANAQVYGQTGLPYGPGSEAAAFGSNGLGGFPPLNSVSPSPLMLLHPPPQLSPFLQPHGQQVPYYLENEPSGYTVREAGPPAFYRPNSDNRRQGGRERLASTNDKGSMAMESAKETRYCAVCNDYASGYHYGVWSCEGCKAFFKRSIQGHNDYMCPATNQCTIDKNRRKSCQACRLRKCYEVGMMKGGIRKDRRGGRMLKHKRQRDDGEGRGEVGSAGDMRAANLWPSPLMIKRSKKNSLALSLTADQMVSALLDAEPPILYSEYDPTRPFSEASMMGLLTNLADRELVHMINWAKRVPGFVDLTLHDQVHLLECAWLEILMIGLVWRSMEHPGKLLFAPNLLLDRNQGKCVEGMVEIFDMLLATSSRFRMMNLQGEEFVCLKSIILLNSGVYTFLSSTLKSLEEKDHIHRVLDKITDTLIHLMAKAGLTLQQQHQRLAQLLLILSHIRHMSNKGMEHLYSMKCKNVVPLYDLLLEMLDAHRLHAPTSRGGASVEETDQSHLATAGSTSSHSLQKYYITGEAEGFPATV
Outline: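 Beta-lactamase reporter, antagonist mode, HEK 293 GripTite cells; 0.5nM E2 stimulus, 18 h, 37 C; CCF4 dye 2 h RT; fluorescence. IC50 and efficacy from Hill fits, normalized to E2 and DMSO.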

[2] = qHTS assay for small molecule antagonists of peroxisome proliferator-activated receptor delta signaling (AID 588535); settings: HEK293T PPARd-UAS-bla, beta-lactamase FRET ratio, 18 h; 460 nm channel;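 note: cells co-treated with a PPAR-delta agonist as stimulator during compound exposure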
Outline: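 Compounds tested in titration on PPAR-delta-UAS-bla HEK293T cells grown in charcoal/dextran-stripped serum (2%); beta-lactamase activity read via CCF4 emission at 460 and 530 nm.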

[3] = molecular target: Peroxisome proliferator-activated receptor gamma (Homo sapiens) (UniProt P37231); experiment: qHTS assay for small molecule agonists of peroxisome proliferator-activated receptor gamma signaling (AID 588536; active = well fitted curve in the direction sought with a large enough effect in the signal ratio, with a control signal flat, not every such curve was filed as active; the % refers to the signal ratio;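 note: 0% = DMSO basal wells and 100% = rosiglitazone at 2 µM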)
Peroxisome proliferator-activated receptor gamma (Homo sapiens), sequence (P37231 whole entry, looked up): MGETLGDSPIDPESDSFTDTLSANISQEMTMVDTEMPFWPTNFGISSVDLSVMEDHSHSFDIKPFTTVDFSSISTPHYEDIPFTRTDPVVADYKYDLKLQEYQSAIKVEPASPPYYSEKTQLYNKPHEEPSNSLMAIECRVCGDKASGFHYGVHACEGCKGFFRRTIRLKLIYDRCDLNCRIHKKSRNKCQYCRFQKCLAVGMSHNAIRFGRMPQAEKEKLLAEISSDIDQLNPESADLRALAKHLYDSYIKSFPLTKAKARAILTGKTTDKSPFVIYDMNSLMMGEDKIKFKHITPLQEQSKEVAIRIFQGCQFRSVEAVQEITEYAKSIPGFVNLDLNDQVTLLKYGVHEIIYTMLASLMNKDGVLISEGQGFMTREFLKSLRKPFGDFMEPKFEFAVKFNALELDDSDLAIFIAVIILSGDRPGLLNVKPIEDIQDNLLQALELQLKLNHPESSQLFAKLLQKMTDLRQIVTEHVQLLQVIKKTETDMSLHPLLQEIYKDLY
Outline: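 Using GeneBLAzer HEK293 cells, response was quantified by CCF4 fluorescence and normalized between basal DMSO (0%) and rosiglitazone 2 uM (100%); curves yielded half-maximal stimulation concentration and efficacy.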

[4] = molecular target: Peroxisome proliferator-activated receptor gamma (Homo sapiens) (UniProt P37231); experiment: qHTS assay for small molecule antagonists of peroxisome proliferator-activated receptor gamma signaling (AID 588537; active = well fitted inhibition curve with a large enough effect in the signal ratio, with a control signal flat, not every such curve was filed as active; the % refers to the signal ratio;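 note: reporter cells co-stimulated with 50 nM rosiglitazone agonist during compound treatment; % of control where 0% means no effect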)
Outline: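 HEK293 cells, PPAR-gamma-UAS-bla, 3000/well. Pre-incubation 6-6.5 h, 37 C. Compound titration with rosiglitazone 50 nM final, 16 h. CCF4 dye, 2 h RT, dual-emission fluorescence.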

[5] = molecular target: Thyroid hormone receptor beta (Homo sapiens) (UniProt P10828); experiment: qHTS assay for small molecule agonists of thyroid hormone receptor beta signaling (AID 588545; calls by dose curve;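 note: 0% = DMSO only and 100% = 10 nM T3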)
Thyroid hormone receptor beta (Homo sapiens), sequence (P10828 whole entry, looked up): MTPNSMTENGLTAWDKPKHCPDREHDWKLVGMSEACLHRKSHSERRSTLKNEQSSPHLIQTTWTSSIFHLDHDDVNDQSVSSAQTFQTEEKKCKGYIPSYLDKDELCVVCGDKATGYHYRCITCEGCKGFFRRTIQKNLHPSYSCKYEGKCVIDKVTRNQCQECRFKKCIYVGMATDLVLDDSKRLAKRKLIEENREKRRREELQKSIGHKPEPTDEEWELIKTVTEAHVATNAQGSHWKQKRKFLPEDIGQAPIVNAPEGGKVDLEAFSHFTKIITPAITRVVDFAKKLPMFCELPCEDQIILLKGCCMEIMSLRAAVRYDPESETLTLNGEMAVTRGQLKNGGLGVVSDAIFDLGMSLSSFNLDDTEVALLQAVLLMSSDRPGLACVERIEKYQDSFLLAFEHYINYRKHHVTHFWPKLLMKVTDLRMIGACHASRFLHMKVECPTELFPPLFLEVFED
Outline: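 Stimulation of a TR-driven beta-lactamase reporter was quantified in GripTite HEK 293 cells. Compound series ran for 18 hrs; curves were normalized to T3 and DMSO controls and fitted to yield EC50.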

[6] = qHTS assay for small molecule antagonists of retinoid X receptor alpha signaling (AID 588546; active = well fitted inhibition curve with a large enough effect in the signal ratio, with a control signal flat, not every such curve was filed as active; the % refers to the signal ratio;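 note: cells stimulated with 9-cis-retinoic acid as agonist; % is set by controls: 0 for no effect and ±100 for the full control effect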); settings: HEK293T RXRa-UAS-bla, beta-lactamase ratio, antagonist mode; measured here: W530 green channel, cytotoxicity proxy
Outline: (§1)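 Beta-lactamase reporter inhibition, read as CCF4 fluorescence ratio (ex 405, em 460/530 nm) after 2 h at RT. HEK293T UAS-bla cells, 2500/well, were stimulated with 9-cis-RA at 500 or 100 nM final alongside test compound for 18 h at 37 C.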

[7] = molecular target: Retinoic acid receptor RXR-alpha (Homo sapiens) (UniProt P19793); experiment: as above; settings: HEK293T RXRa-UAS-bla, beta-lactamase ratio, antagonist mode
Retinoic acid receptor RXR-alpha (Homo sapiens), sequence (P19793 whole entry, looked up): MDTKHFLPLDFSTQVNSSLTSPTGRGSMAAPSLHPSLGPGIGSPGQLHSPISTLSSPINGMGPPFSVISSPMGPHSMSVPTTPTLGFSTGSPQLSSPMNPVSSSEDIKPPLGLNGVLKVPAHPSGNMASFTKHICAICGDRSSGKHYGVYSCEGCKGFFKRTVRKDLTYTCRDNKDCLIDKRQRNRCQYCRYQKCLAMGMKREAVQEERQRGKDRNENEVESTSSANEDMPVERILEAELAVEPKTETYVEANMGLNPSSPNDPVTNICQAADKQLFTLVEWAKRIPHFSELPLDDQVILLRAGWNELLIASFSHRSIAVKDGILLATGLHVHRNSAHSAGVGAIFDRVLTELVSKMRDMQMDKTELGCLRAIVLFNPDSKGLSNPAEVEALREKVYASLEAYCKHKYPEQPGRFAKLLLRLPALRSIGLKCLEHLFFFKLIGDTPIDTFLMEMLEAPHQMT
Outline: as §1

[8] = qHTS assay for small molecule activators of the p53 signaling pathway (AID 651743; active = well fitted activation curve with a large enough effect in the signal ratio, not every such curve was filed as active; the % refers to the signal ratio; note: series mostly up to about 92 µM; % of control where 0% means no effect); settings: HCT-116 p53RE-bla, beta-lactamase FRET ratio, 16 h; activation: stronger effect = higher value
Outline: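 Here HCT-116 cells with an integrated p53-responsive beta-lactamase gene were incubated with compounds (16 hours, 37 C) after a 5-hour plating period; beta-lactamase activity was detected as fluorescence intensity via B/G FRET substrate.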

[9] = qHTS assay for environmental chemicals that activate the Aryl hydrocarbon Receptor (AhR) signaling pathway (AID 651777); settings: 1A2-DRE human hepatoma cells, luciferase, 24 h; activation: stronger effect = higher value; note: % of control where 0% means no effect; nearly all actives have a fitted effect of over 15% in size
Outline: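 Quantitative HTS in stably transfected human liver-derived cells whose luciferase gene sits downstream of the CYP1A2 promoter and dioxin response element. After 24 hr exposure at 37 C, One-Glo luminescence was measured.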

[10] = qHTS assay for small molecule agonists of the antioxidant response element (ARE) signaling pathway measured by Nrf2-dependant transcriptional activity (AID 720636; active = well fitted curve in the direction sought with a large enough effect in the repeat runs; an effect the other way counts as inactive or inconclusive; note: % of control where 0% means no effect)
Outline: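 Quantitative HTS format in HepG2 cells stably expressing an ARE-luciferase reporter; 16 hr compound treatment at 37 C, luciferase signal detected with ONE-Glo.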

[11] = qHTS assay for small molecule agonists of the antioxidant response element (ARE) signaling pathway measured by Nrf2-dependant transcriptional activity - cell viability counter screen (AID 720653; active = well fitted curve in the direction sought with a large enough effect in the repeat runs; an effect the other way counts as inactive or inconclusive; note: % is set by controls: 0 for no effect and ±100 for the full control effect); settings: ARE-bla HepG2 viability, CellTiter-Glo ATP luminescence, 16 h; max response: stronger effect = lower value
Outline: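 ARE-bla HepG2 cells (2,000/well) rested 5 hrs at 37C/5% CO2, then exposed to compounds in DMSO for 16 hrs. Viability was read in the same wells as intracellular ATP by luminescence, 30 min at room temperature after reagent addition.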

[12] = qHTS assay for cell viability of HEK293 cells (AID 743288); settings: ATP luminescence (CellTiter-Glo), 18 h; max response: stronger effect = lower value; note: % is set by controls: 0 for no effect and ±100 for the full control effect; nearly all actives have a fitted effect of over 50% in size
Outline: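 ATP luminescence (CellTiter-Glo) reports metabolically competent cell number after parental HEK293 cells, 2,000/well, were treated with DMSO-dissolved compounds for 18 h at 37 C; reagent incubation 30 min, room temperature.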

[13] = qHTS assay for cell viability of the p53RE-bla HCT-116 cell line (AID 743292); note: % is set by controls: 0 for no effect and ±100 for the full control effect; nearly all actives have a fitted effect of over 55% in size
Outline: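 Viability of compound-treated p53RE-bla HCT-116 cells is taken from ATP-dependent luciferase luminescence. Treatment lasts 16 h at 37 C after a 5 h settling period; detection follows 30 min at room temperature.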

[14] = molecular target: Nuclear receptor subfamily 1 group I member 2 (Rattus norvegicus) (UniProt Q9R1A7); experiment: qHTS assay for small molecule activators of the rat pregnane X receptor (rPXR) signaling pathway (AID 651751; call rule not given here; note: 0% is about no effect); settings: rPXR reporter cells, luciferase (One-Glo), 24 h
Nuclear receptor subfamily 1 group I member 2 (Rattus norvegicus), sequence (Q9R1A7 whole entry, looked up): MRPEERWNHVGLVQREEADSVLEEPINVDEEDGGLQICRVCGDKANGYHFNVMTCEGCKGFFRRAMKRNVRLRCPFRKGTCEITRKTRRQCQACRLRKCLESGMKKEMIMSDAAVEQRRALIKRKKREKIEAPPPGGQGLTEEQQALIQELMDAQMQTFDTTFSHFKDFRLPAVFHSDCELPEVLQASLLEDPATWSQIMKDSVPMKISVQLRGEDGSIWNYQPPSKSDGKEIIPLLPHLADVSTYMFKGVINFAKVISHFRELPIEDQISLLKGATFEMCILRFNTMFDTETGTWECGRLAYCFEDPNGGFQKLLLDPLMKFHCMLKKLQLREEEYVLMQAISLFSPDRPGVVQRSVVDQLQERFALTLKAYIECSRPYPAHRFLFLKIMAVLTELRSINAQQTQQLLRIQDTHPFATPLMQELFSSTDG

[15] = molecular target: Peroxisome proliferator-activated receptor delta (Homo sapiens) (UniProt Q03181); experiment: qHTS assay for small molecule agonists of peroxisome proliferator-activated receptor delta signaling (AID 588534; calls by dose curve;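 note: 0% = DMSO basal wells and 100% = positive control agonist at 10 µM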)
Peroxisome proliferator-activated receptor delta (Homo sapiens), sequence (Q03181 whole entry, looked up): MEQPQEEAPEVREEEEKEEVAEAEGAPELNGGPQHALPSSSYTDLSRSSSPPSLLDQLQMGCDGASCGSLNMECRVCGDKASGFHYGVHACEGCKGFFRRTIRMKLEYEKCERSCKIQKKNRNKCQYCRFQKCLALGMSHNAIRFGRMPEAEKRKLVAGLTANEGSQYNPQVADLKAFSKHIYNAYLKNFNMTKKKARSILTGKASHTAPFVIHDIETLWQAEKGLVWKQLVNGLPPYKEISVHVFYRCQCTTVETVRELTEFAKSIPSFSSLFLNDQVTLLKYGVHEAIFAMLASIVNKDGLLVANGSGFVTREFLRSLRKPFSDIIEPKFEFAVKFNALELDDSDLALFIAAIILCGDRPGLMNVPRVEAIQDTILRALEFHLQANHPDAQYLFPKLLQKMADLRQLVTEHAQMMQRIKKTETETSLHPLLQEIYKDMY
Outline: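 Titration series tested in agonist mode on beta-lactamase reporter cells; 18 hrs at 37 C after a 5 hr pre-incubation. Readout: CCF4 fluorescence, 2 hrs RT. Hill equation gives EC50 and maximal response.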

[16] = molecular target: Vitamin D3 receptor (Homo sapiens) (UniProt P11473); experiment: qHTS assay for small molecule antagonists of vitamin D receptor signaling (AID 588541; calls by dose curve;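 note: receptor activated by calcitriol during compound treatment; series mostly up to about 77 µM; % is set by controls: 0 for no effect and ±100 for the full control effect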)
Vitamin D3 receptor (Homo sapiens), sequence (P11473 whole entry, looked up): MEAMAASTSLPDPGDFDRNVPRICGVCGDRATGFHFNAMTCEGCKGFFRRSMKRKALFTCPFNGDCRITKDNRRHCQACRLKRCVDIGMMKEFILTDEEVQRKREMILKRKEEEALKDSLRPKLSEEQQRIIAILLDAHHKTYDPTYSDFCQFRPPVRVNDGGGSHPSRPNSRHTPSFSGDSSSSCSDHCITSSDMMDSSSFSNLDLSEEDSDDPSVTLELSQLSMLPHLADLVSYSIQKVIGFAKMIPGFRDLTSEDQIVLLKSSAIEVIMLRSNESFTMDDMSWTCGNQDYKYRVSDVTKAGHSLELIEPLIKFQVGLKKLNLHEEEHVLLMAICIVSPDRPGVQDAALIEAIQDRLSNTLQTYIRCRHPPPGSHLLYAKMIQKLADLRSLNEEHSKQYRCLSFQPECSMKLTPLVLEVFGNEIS
Outline: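 VDR-UAS-bla HEK293T cells (2000/well, 2% charcoal-stripped FBS) were treated with titrated compounds plus 1-alpha,25-dihydroxyvitamin D3 (50 nM or 3 nM final) for 16 h at 37 C. CCF4 beta-lactamase fluorescence was read; Hill fits gave IC50.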

[17] = molecular target: Vitamin D3 receptor (Homo sapiens) (UniProt P11473); experiment: qHTS assay for small molecule agonists of vitamin D receptor signaling (AID 588543; calls by dose curve;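 note: 0% = DMSO basal and 100% = reference agonist control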)
Outline: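 β-lactamase reporter, VDR-UAS-bla HEK293T, agonist mode. Cells plated 5 h at 37 °C, compound titration 16 h at 37 °C, CCF4 dye 2 h RT, ratio 460/530 nm. Hill fit → EC50, efficacy vs 50 nM 1α,25-(OH)2D3.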

[18] = qHTS assay for small molecule agonists of retinoid X receptor alpha signaling (AID 588544; calls by dose curve;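 for activation: 0% = DMSO basal wells and 100% = reference agonist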); settings: HEK293T RXRa-UAS-bla, beta-lactamase reporter, 18 h; 530 nm emission
[19] = molecular target: Retinoic acid receptor RXR-alpha (Homo sapiens) (UniProt P19793); experiment: as above
[20] = molecular target: Peroxisome proliferator-activated receptor alpha (Homo sapiens) (UniProt Q07869); experiment: qHTS assay for small molecule agonists of the peroxisome proliferator-activated receptor alpha (PPARalpha) signaling pathway (AID 651778); settings: PathHunter PPARalpha complementation, chemiluminescence, 6 h; max response: stronger effect = higher value; note: % of control where 0% means no effect
Peroxisome proliferator-activated receptor alpha (Homo sapiens), sequence (Q07869 whole entry, looked up): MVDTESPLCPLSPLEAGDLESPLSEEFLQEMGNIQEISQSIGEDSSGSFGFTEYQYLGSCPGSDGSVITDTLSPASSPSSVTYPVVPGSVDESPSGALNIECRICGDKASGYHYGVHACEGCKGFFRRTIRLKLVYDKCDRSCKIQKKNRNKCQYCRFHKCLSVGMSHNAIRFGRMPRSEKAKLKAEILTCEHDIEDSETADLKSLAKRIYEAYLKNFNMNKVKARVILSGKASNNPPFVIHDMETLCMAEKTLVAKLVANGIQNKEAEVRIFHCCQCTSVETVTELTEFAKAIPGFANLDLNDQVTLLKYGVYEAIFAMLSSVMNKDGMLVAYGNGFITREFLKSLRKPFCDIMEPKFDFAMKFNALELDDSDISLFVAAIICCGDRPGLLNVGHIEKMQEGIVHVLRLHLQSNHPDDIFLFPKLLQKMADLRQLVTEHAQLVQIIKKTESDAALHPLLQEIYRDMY
Outline: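 Cells plated at 2,000/well and held overnight at 37 C, 5% CO2, then compound added by pin tool for 6 hr; after PathHunter detection reagent and 60 min at room temperature, chemiluminescence from enzyme complementation was read.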

Cn1cc(-c2ccccc2)c(=O)c(-c2cccc(C(F)(F)F)c2)c1
0.227%: max response [6]
16.9%: max response [2]
inactive: Potency [1] | Potency [3] | Potency [4] | Potency [5] | max response [7] -21.3% | activation [8] -5.34% | activation [9] 0.553% | Potency [10] | max response [11] -0.838% | max response [12] -5.04% | Potency [13] | max response [14] 0.923%

C=C(C)CN(CC)c1c([N+](=O)[O-])cc(C(F)(F)F)cc1[N+](=O)[O-]
inactive: Potency [1] | outcome [15] | Potency [3] | Potency [4] | Potency [16] | outcome [17] | Potency [19] | Potency [5] | max response [7] 1.05% | activation [8] 0.904% | activation [9] 1.28% | max response [20] 0.658% | Potency [10] | max response [11] 5.45% | max response [12] -3.14% | Potency [13]
5.96%: max response [2]
-6.07%: max response [6]
3.32%: max response [18]

O=C(NC(=O)c1c(F)cccc1F)Nc1ccc(OC(F)(F)C(F)OC(F)(F)F)c(Cl)c1 (centres undefined)
-11.8%: max response [6]
59.9%: max response [2]
-12.6%: max response [18]
inactive: Potency [1] | outcome [15] | Potency [3] | Potency [16] | outcome [17] | Potency [19] | max response [7] -13% | activation [9] 1.49% | max response [20] 0.139% | Potency [10] | max response [11] -4.81% | max response [12] -16.7% | Potency [13] | max response [14] 1.96%

COc1ccc(C(O)(c2cncnc2)C2CC2)cc1 (centres undefined)
inactive: Potency [1] | Potency [3] | Potency [4] | outcome [17] | Potency [19] | Potency [5] | max response [7] 1.16% | activation [8] -2.74% | activation [9] -0.591% | max response [20] -2.81% | Potency [10] | max response [11] -13.4% | max response [12] -5.84% | Potency [13] | max response [14] 3.59%
-7.16%: max response [18]
8.99%: max response [6]

COc1cc(Cl)c(OC)cc1Cl
inactive: Potency [1] | Potency [3] | Potency [4] | Potency [16] | outcome [17] | Potency [19] | Potency [5] | activation [8] -1% | activation [9] -2.48% | max response [20] -0.244% | Potency [10] | max response [11] -1.62% | max response [12] -14.2% | Potency [13] | max response [14] 1.36%
-12.5%: max response [18]

CC1CCCCC1NC(=O)Nc1ccccc1 (centres undefined)
3.43%: max response [2]
inactive: Potency [1] | outcome [15] | Potency [4] | Potency [16] | Potency [5] | max response [7] -9.04% | activation [8] 0.836% | activation [9] 6.72% | max response [20] -0.607% | max response [11] -4.51% | max response [12] -11.4% | Potency [13]
-4.7%: max response [6]

O=C(O)c1nc(Cl)ccc1Cl
inactive: Potency [1] | Potency [19] | Potency [5] | max response [7] -18.6% and -6.7% | activation [8] 3.37% | activation [9] 0.739% and -2.14% | max response [20] -1.62% and -4.61% | Potency [10] | max response [11] -0.246% and 14% | max response [12] -0.844% and 6.6% | Potency [13] | max response [14] 3.48% and 10.3%
15.6% and -18.9%: max response [18]
-5.13% and -14.7%: max response [6]

CCNC(=O)NC(=O)/C(C#N)=N/OC
5.29%: max response [18]
9.94%: max response [2]
-2.66%: max response [6]
inactive: Potency [1] | outcome [15] | Potency [3] | outcome [17] | Potency [19] | Potency [5] | max response [7] 12.8% | activation [9] 0.625% | max response [20] 0.388% | Potency [10] | max response [11] -0.764% | max response [12] -16.3% | Potency [13]

CC(C)(C)C(=O)[C@H](Oc1ccc(Cl)cc1)n1cncn1
inactive: Potency [1] | outcome [15] | Potency [3] | Potency [4] | Potency [16] | Potency [19] | Potency [5] | max response [7] -22% | activation [8] -5.19% | activation [9] 3.75% | max response [20] -2.36% | Potency [10] | max response [11] -6.65% | max response [12] -16.1% | Potency [13]
21.3%: max response [18]
20.1%: max response [6]

CCCN(CC)CC1COC2(CCC(C(C)(C)C)CC2)O1 (centres undefined)
inactive: Potency [1] | outcome [15] | Potency [16] | outcome [17] | Potency [19] | Potency [5] | max response [7] -5.06% | activation [8] -4.98% | activation [9] -1.94% | max response [20] 0.269% | Potency [10] | max response [11] -11.5% | max response [12] -13.1% | Potency [13] | max response [14] -3.48%
36.1%: max response [2]
-11.3%: max response [18]
-13.8%: max response [6]

CCN(CC)c1nc(C)cc(OP(=S)(OC)OC)n1
56.7%: max response [2]
26.8%: max response [18]
inactive: Potency [1] | outcome [15] | Potency [4] | Potency [16] | outcome [17] | Potency [19] | Potency [5] | activation [8] 1.41% | activation [9] 1.48% | max response [20] 3.1% | Potency [10] | max response [11] -9.93% | max response [12] -11.6% | Potency [13] | max response [14] -1.67%

CCOP(OCC)OCC
-0.591%: max response [18]
inactive: Potency [1] | Potency [3] | Potency [19] | Potency [5] | max response [7] -9.86% | activation [8] 0.684% | activation [9] 1.72% | max response [20] -2.48% | Potency [10] | max response [11] -4.24% | max response [12] 0.538% | Potency [13] | max response [14] 0.674%
-5.06%: max response [6]
